The structures appear in SMILES notation. Activity calls are given as the source filed them.

The record followed here is PubChem BioAssay.

One experiment concerns the target Albumin (Bos taurus) (UniProt P02769). Put plainly: bovine serum albumin binders on microarray, profiling panel, artefact control for SMM control protein annotation, biochemical, small-molecule microarray, Alexa647 label, 635/667 nm fluorescence (AID 1118).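 Further: score merges 667 nm emission intensity and signal-to-noise per printed compound spot.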 Conditions: BSA-A647 binding, fluorescence 635 nm, higher = more signal.
The nature of experiment [1]: small-molecule microarray binders of probe aXIP, primary screen, biochemical, NeuroSMM set, 635/667 nm fluorescence (AID 1119).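 Further: probe is the protein aXip251-270 applied at 1 µg/mL to compound-printed slides; binding of probe to printed compounds measured as 667 nm fluorescence plus signal to noise.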 The conditions noted are these: higher = more signal, called active from +8 up or from −8 down.
Experiment [2] can be described thus: small-molecule binders of probe aNOTCH3, primary screen, biochemical, small-molecule microarray, 635/667 nm fluorescence (AID 1120).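 Further: probe is a biotin-tagged antibody raised against NOTCH3 rather than NOTCH3 protein; score merges spot fluorescence near 667 nm with spot signal to noise.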 The conditions noted are these: higher = more signal.
Experiment [3] can be described thus: small-molecule binders of probe aNOTCH2, primary screen, biochemical, small-molecule microarray, 635/667 nm fluorescence (AID 1121).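 Further: score merges feature fluorescence read at 667 nm with its signal to noise.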 The conditions noted are these: higher = more signal.
Experiment [4] has as its target Carbonic anhydrase 2 (Homo sapiens) (UniProt P00918). Put plainly: CAII small-molecule binders, profiling panel, biochemical, small-molecule microarray, Alexa647-labelled CAII (AID 1122). Conditions: CAII-A647 binding fluorescence, higher = more signal.
Experiment [5] in a line: COS7 lysate on small-molecule microarray, probe aHis, 635 nm (AID 1123).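 Further: z-score combines 667nm fluorescence intensity with signal-to-noise per printed compound spot.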 Conditions: COS7 cell lysate, fluorescence, higher = more signal.
Experiment [6] is described as follows: compound binding in COS7 lysate, probe aLAP1, primary screen, cell lysate, small-molecule microarray (AID 1124).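 Further: lysate comes from COS7 cells expressing LAP1 and is applied at 0.3 µg/mL; score merges spot fluorescence near 667 nm with signal-to-noise over triplicate slides.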 Conditions: probe aLAP1, fluorescence, higher = more signal.
For another experiment, the system named is Sam68 (KHDRBS1). Put plainly: Sam68 small-molecule binders, primary screen, biochemical, small-molecule microarray, 635 nm fluorescence (AID 1125).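 Further: score merges 667 nm channel intensity with signal to noise over triplicate slides.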 Conditions: small-molecule microarray binding, higher = more signal.
Experiment [7] has as its system Chordin-like protein 2 (CHRDL2). Put plainly: CHRDL2 small-molecule binders, primary screen, biochemical, small-molecule microarray, 635 nm fluorescence (AID 1126).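 Further: printed compound slides probed with Chrdl2 protein at 4 µg/mL for 1 h at 4 C; score merges 667 nm emission intensity with signal to noise over three replicate slides.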 Conditions: small-molecule microarray binding, fluorescence 635 nm; higher = more signal.
The target of experiment [8] is Concanavalin-A (Canavalia ensiformis) (UniProt P02866). Put plainly: ConA small-molecule binders, primary screen, artefact control for SMM control protein annotation, biochemical, small-molecule microarray, Alexa647 label, 635 nm (AID 1127).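 Further: z combines 667 nm emission intensity with signal-to-noise across three replicate slides.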 The conditions noted are these: ConA-A647 binding fluorescence, higher = more signal.
Concanavalin-A (Canavalia ensiformis), sequence (P02866 whole entry, looked up): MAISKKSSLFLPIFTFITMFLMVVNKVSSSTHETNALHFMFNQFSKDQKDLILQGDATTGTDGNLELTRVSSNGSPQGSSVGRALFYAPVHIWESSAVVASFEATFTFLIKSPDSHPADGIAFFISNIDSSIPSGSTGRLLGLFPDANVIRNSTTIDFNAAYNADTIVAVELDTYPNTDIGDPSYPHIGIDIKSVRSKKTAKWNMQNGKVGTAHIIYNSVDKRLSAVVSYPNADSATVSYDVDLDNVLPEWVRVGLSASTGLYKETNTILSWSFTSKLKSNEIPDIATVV

Albumin (Bos taurus), sequence (P02769 whole entry, looked up): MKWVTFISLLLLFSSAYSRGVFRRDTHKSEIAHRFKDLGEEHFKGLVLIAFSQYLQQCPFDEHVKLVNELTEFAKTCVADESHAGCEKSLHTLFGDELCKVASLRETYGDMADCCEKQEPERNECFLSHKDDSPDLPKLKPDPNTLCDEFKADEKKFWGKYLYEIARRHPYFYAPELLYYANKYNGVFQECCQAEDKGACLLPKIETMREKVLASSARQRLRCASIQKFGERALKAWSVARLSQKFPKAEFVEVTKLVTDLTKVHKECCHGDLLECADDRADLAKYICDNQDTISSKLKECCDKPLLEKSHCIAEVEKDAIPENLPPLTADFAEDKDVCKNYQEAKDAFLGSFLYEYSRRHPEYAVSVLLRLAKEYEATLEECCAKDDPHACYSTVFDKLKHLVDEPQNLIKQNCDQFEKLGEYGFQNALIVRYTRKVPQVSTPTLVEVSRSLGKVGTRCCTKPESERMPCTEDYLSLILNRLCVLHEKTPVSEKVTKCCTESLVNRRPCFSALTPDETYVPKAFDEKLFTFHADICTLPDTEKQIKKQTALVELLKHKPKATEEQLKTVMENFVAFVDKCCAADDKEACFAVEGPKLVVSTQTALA

Take `O=C1C2C=CC(C(O)c3cccc(O)c3)N(Nc3ccccc3F)C2C(=O)N1c1ccccc1` (stereo not given): the composite z-score with Albumin (Bos taurus) was 0.92; in experiment [2], 0.025; in experiment [3], -0.141; in experiment [4] it was 0.756; in [5] it was -0.0811; in experiment [6], -0.841. In addition, the composite z-score with Sam68 (KHDRBS1) was 0.664; in [7], -0.406; in [8] it was 0.0597. The composite Z-score in [1] was -0.539 (inactive).
As for `C=CC[C@]1(C(=O)OC)N=C(c2ccc(OCCCO)cc2)O[C@H]1c1ccccc1N=[N+]=[N-]`, the composite z-score in the experiment with Albumin (Bos taurus) was -0.899; in experiment [2], 0.734; in [3], 0.26; in experiment [4] it was 0.429; in experiment [5], 2.87; in [6], 0.198. For the same molecule, the composite z-score in the experiment on Sam68 (KHDRBS1) was determined as 1.3; in experiment [7] it was 1.14; in [8], 1.09. For the same molecule, the composite Z-score in experiment [1] is 0.0557 (inactive).
Take `CN1C=C(C(=O)OCCS(C)(=O)=O)C(C(=O)OCCS(C)(=O)=O)=CC(CCCO)=CC1c1ccc(CN2CCCC2)cc1` (stereo not given): the composite z-score was 0.676 in the experiment with Albumin (Bos taurus); 0.405 in experiment [2]; -0.146 in [3]; 0.746 in experiment [4]; 1.87 in [5]; -0.197 in experiment [6]. In addition, the composite z-score in the experiment on Sam68 (KHDRBS1) worked out at 1.3; in experiment [7], 0.369; in experiment [8] it was 0.907. In experiment [1], the composite Z-score is 0.48 (inactive).
For the molecule `CN(C)C(=O)[C@]1(Cc2ccccc2CN=[N+]=[N-])N=C(c2ccc(OCCCO)cc2)O[C@@H]1c1ccccc1N=[N+]=[N-]`, the composite z-score was 0.873 in the experiment with Albumin (Bos taurus); -0.155 in [2]; -0.153 in [3]; 0.58 in [4]; 2.68 in experiment [5]; -0.339 in experiment [6]. The composite z-score was 1.3 in the experiment on Sam68 (KHDRBS1), -0.534 in [7] and 1.07 in [8]. Besides, the composite Z-score in experiment [1] is -0.118 (inactive).
For `CC(C)N1CC=CC23O[C@@H]4C=CCCOC(=O)C4[C@H]2C(=O)N(CCCCCO)[C@@H]3C1=O` (stereo not given in full), the composite z-score in the experiment with Albumin (Bos taurus) was 0.62; in experiment [2] it was -0.214; in experiment [3], -0.153; in experiment [4] it was 0.853; in experiment [5], 0.19; in experiment [6], 0.543. Also, the composite z-score in the experiment on Sam68 (KHDRBS1) was -0.411; in [7], -0.654; in [8], 0.878. Besides, the composite Z-score in experiment [1] was 0.23 (inactive).
As to `CCCC=C(CCC)[C@@H](NC(=O)c1ccccc1)c1ccc(C(=O)OC)cc1`, the composite z-score with Albumin (Bos taurus) was -0.122; in experiment [2], 1.21; in experiment [3], -0.166; in experiment [4], 0.526; in [5], 1.77; in experiment [6], 0.0914. In addition, the composite z-score in the experiment on Sam68 (KHDRBS1) was determined as 0.823; in experiment [7] it was 0.308; in [8] it was 0.711. Further, in [1], the composite Z-score is -0.222 (inactive).
For the molecule `O=C(NCC(F)(F)F)[C@@H]1c2ccccc2C(=O)N(CC23CC4CC(CC(C4)C2)C3)[C@H]1c1ccc(CO)cc1`, the composite z-score was 0.15 in the experiment with Albumin (Bos taurus); 0.0981 in experiment [2]; -0.147 in [3]; 0.25 in experiment [4]; 0.699 in experiment [5]; 0.622 in experiment [6]. The composite z-score was 1.27 in the experiment on Sam68 (KHDRBS1), 0.162 in experiment [7] and 0.734 in experiment [8]. For the same molecule, the composite Z-score in experiment [1] was 0.251 (inactive).
For the molecule `COCC(=C=CC[C@@H](O)c1ccc(OCCO)cc1)C[C@@H](O)COCc1ccccc1`, the composite z-score was 0.769 in the experiment with Albumin (Bos taurus); 0.0528 in experiment [2]; -0.0796 in experiment [3]; 0.805 in [4]; 2.3 in experiment [5]; 0.686 in experiment [6]. Further, the composite z-score worked out at 1.28 in the experiment with Sam68 (KHDRBS1), 0.0466 in experiment [7] and 0.547 in experiment [8]. Further, in experiment [1], the composite Z-score was -0.727 (inactive).
As to `[N-]=[N+]=NCc1ccccc1C[C@]1(C(=O)N2CCCCC2)N=C(c2ccc(OCCCO)cc2)O[C@H]1c1ccccc1`, the composite z-score with Albumin (Bos taurus) was -0.0604; in experiment [2], 0.23; in experiment [3], -0.0323; in experiment [4], 0.564; in experiment [5], 1.22; in [6] it was -0.0174. Also, the composite z-score is 0.979 in the experiment on Sam68 (KHDRBS1), -1.02 in experiment [7] and 0.717 in [8]. The composite Z-score in experiment [1] is 0.397 (inactive).
Consider `CCOC(=O)C1=C[C@@H](C(C)(C)C)N(S(=O)(=O)c2ccc(C)cc2)[C@H]1c1ccccc1Cl`, for which the composite z-score amounted to 0.981 with Albumin (Bos taurus); 0.0203 in [2]; 0.0423 in [3]; 0.223 in experiment [4]; 1.72 in experiment [5]; 0.472 in experiment [6]. Moreover, the composite z-score was 1.32 with Sam68 (KHDRBS1), -0.584 in experiment [7] and 1.12 in experiment [8]. Besides, the composite Z-score in experiment [1] was 0.102 (inactive).
Regarding `COC(=O)C1=CC(CCCO)=CC(c2ccc(CN3CCCC3)cc2)N(Cc2sc3ccccc3c2Cl)C=C1C(=O)OC` (stereo not given), the composite z-score came to 1.05 with Albumin (Bos taurus); 0.734 in experiment [2]; 0.157 in experiment [3]; 0.788 in experiment [4]; 2.95 in experiment [5]; 0.926 in [6]. Besides, the composite z-score with Sam68 (KHDRBS1) came out at 1.3; in [7] it was 0.153; in experiment [8], 1.21. Also, the composite Z-score in experiment [1] was 3.3 (inactive).
For `NCCCC[C@@H]1NC(=O)[C@H]2C[C@@H](C(=O)O)[C@@H](c3cccc(OCCO)c3)N2C1=O`, the composite z-score with Albumin (Bos taurus) is 0.294; in experiment [2], 0.526; in experiment [3], -0.0106; in experiment [4], 0.396; in experiment [5], 2.88; in [6], 0.521. In addition, the composite z-score was determined as 1.29 in the experiment on Sam68 (KHDRBS1), 1.39 in experiment [7] and 1.1 in experiment [8]. Besides, the composite Z-score in [1] was 1.71 (inactive).
On to `CN1C(=O)[C@]2(CCS(=O)(=O)c3ccccc3)N=C(c3ccc(OCCCO)cc3)O[C@@H]2c2ccccc21`, for which the composite z-score with Albumin (Bos taurus) was 0.568; in [2], 0.0026; in [3] it was -0.121; in experiment [4], 0.531; in experiment [5], 2.81; in experiment [6], 0.354. For the same molecule, the composite z-score in the experiment on Sam68 (KHDRBS1) was determined as 1.2; in experiment [7], 0.502; in experiment [8], 0.838. In addition, in experiment [1], the composite Z-score was 0.222 (inactive).
Regarding `C#CCN(C/C=C/c1ccccc1)[C@H](CO[Si](C)(C)C(C)(C)C)c1ccccc1`, the composite z-score with Albumin (Bos taurus) is 0.491; in experiment [2] it was -0.125; in experiment [3], -0.229; in [4], -0.33; in experiment [5] it was -0.0873; in [6], 0.0021. In addition, the composite z-score in the experiment on Sam68 (KHDRBS1) was 0.102; in experiment [7], -0.167; in experiment [8], -0.111. The composite Z-score in experiment [1] is -0.12 (inactive).
Consider `CC(=O)NCCCC[C@@H]1NC(=O)[C@H]2C[C@@H](C(=O)NCCCCCC[N+](C)(C)C)[C@@H](c3ccc(O)cc3)N2C1=O`, for which the composite z-score with Albumin (Bos taurus) was 0.596; in experiment [2], -0.0057; in experiment [3], -0.0556; in experiment [4] it was 0.676; in experiment [5], 2.2; in [6], 0.527. In addition, the composite z-score in the experiment on Sam68 (KHDRBS1) came to 1.17; in experiment [7], 1.4; in experiment [8], 0.682. In [1], the composite Z-score is 0.285 (inactive).
In the case of `[N-]=[N+]=NCc1ccccc1C[C@]1(C(=O)NCc2ccccc2)N=C(c2ccc(OCCCO)cc2)O[C@H]1c1ccccc1CN=[N+]=[N-]`, the composite z-score with Albumin (Bos taurus) was determined as 0.735; in experiment [2], 0.192; in experiment [3] it was 0.0522; in experiment [4], 0.727; in experiment [5] it was 2.67; in [6] it was 0.478. In addition, the composite z-score in the experiment on Sam68 (KHDRBS1) was 0.839; in experiment [7], -0.324; in experiment [8], 0.958. Also, the composite Z-score in experiment [1] was 0.597 (inactive).
Take `COc1cccc(OC)c1C(=O)O[C@H]1[C@@H]2OC(=O)[C@H](Cc3cccc(Br)c3)C/C=C/C[C@@H](Cc3cccc(Br)c3)C(=O)O[C@H]2[C@@H](OC)O[C@@H]1CO`: the composite z-score was 0.33 with Albumin (Bos taurus); -0.122 in experiment [2]; -0.105 in [3]; 0.628 in experiment [4]; 1.2 in experiment [5]; 0.56 in experiment [6]. The values for the composite z-score (in the experiment with Sam68 (KHDRBS1); in [7]; in [8]) were 1.06, 0.351 and 0.293, respectively. Besides, the composite Z-score in [1] was 0.878 (inactive).
